Structures are written as SMILES. “And” between values parts separate entries of the source, which are not always exact repeats. Equal entries are not always repeated. Records with an inconclusive call do not appear. A structure can be active in one record and inactive in another. A number with no mark means an inactive call. The source made the active and inactive calls. The call rests on the fitted dose curve; in most records, active means well fitted inhibition curve with a large enough effect; inconclusive means small, poorly fitted or top-dose-only effect; inactive means flat fitted curve, though single readings scatter.

36 compounds from PubChem BioAssay (NCATS) can be followed below.
On the % scale 0 is the no-effect control and ±100 the full control effect; potency means the concentration at half of the fitted maximal effect.

One test has as its system CRL-7250. Put plainly: Cytotoxic Profiling of Annotated Libraries Using Quantitative High-Throughput Screening (AID 1296008). Further: nearly all actives have a fitted effect of over 60% in size. The settings on record: Five cell lines viability, CellTiter-Glo ATP luminescence, 48-72 h; max response: active compounds read low. An outline of the steps: (§1)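 Cytotoxicity was measured as CellTiter-Glo ATP luminescence, read after 10 min at room temperature. Compound treatment of the cells lasted 48 or 72 hr at 37 degrees Celsius in a qHTS format.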
With `O=C(O)c1cc(-c2ccccc2)nc2ccccc12`, the max response is -0.325% and 3.3% and 1.79%.

Turning to `OC[C@@H](O)[C@H](O)[C@H](O)[C@@H](O)CO`, the max response was 3.59% and -3.14%.

Take `O=C(NC1CCOCC1)c1ccc(-c2cc(-c3cn[nH]c3-c3ccccn3)ccn2)cc1`: the max response is -5.17% and the compound was classed as inactive.

For the compound `CCN1CCC[C@H]1CNC(=O)c1cc(S(N)(=O)=O)ccc1OC`, the max response was -0.0938% and -2.14%.

With `COc1ccc(C2CC(c3ccccc3)=NN2c2ccc(S(N)(=O)=O)cc2)cc1` (stereo unspecified), the Potency is 10.5 µM (active) and the max response was -2.01%.

As to `Clc1ccc(Cn2c(CN3CCCC3)nc3ccccc32)cc1`, the max response was -0.466% and the result was inactive.

As to `O=C(O)Cc1cccc2ccccc12`, the outcome was inactive.

In the case of `C[C@@H](O)[C@H]1C(=O)N2C(C(=O)O)=C(S[C@@H]3CN[C@H](C(=O)N(C)C)C3)[C@H](C)[C@H]12`, the max response was 3.74% and the compound was classed as inactive.

In the case of `CC(=O)Oc1cc2c(s1)CCN(C(C(=O)C1CC1)c1ccccc1F)C2` (stereo unspecified), the max response is 4.12%.

Regarding `CC(=O)CCCCn1c(=O)c2c(ncn2C)n(C)c1=O`, the max response was -2.71% and -0.425%.

Turning to `O=C(CCN1CCN(C(=O)OCc2cc(Cl)cc(Cl)c2)CC1)c1ccc2[nH]c(=O)oc2c1`, the max response is -14.6% and the outcome was inactive.

For the compound `COc1ncc(-c2ccc3nccc(-c4ccnnc4)c3c2)cc1NS(=O)(=O)c1ccc(F)cc1F`, the max response was -92.9%.

For `O=C(O)CCc1nc(-c2ccccc2)c(-c2ccccc2)o1`, the max response is -11.7% and 0.986%.

Turning to `CNC(=O)c1ccc2cc(C3(O)CCn4cncc43)ccc2c1` (stereo unspecified), the max response is -2.53% and -8.91%.

For `COc1ccccc1N1CCN(CCCNc2cc(=O)n(C)c(=O)n2C)CC1`, the max response was -0.41% and the result was inactive.

With `CS(=O)c1ccc(-c2nc(-c3ccc(F)cc3)c(-c3ccncc3)[nH]2)cc1` (stereo unspecified), the Potency was 19.1 µM (active) and the compound was classed as inactive.

Consider `CC(C)C(=O)Oc1ccc(CO)cc1[C@H](CCN(C(C)C)C(C)C)c1ccccc1`, for which the max response is -3.71% and 3.58%.

For `Cc1cnc(C(=O)O)c[n+]1[O-]`, the max response is 4.3%.

`CC[C@]1(O)C[C@@H]2CN(CCc3c([nH]c4ccccc34)[C@@](C(=O)OC)(c3cc4c(cc3OC)N(C)[C@H]3[C@@](O)(C(=O)OC)[C@H](OC(C)=O)[C@]5(CC)C=CCN6CC[C@]43[C@@H]65)C2)C1`: the Potency was 0.266 µM (active).

Turning to `COc1ccc2cc(-c3nc(-c4ccc(S(C)=O)cc4)[nH]c3-c3ccncc3)ccc2c1` (stereo unspecified), the max response was -4.22% and the outcome was inactive.

With `CCN(CC)CCNC(=O)c1ccc(N)cc1`, the call was inactive.

For the compound `CC(C)(C)c1cc(C(=O)O)c(NC(=O)Nc2ccc3[nH]ncc3c2)s1`, the max response was -5.25% and -2.72%.

In the case of `COc1ccc2c(Oc3ccc(NC(=O)c4c(C)n(CC(C)(C)O)n(-c5ccccc5)c4=O)nc3)ccnc2c1`, the Potency was 18.4 µM (active) and the max response was -5.8%.

For `NC(=O)c1ccc2nc(-c3ccc(Oc4ccc(Cl)cc4)cc3)[nH]c2c1`, the max response is -25.5% and the compound was classed as inactive.

As for `CCOc1ccc(Nc2nc(-c3c(C)nc4ccccn34)cs2)cc1`, the Potency was 0.146 µM (active).

On to `O=C(O)c1ccccc1C(=O)Nc1ccc(-c2ccccc2)cc1`, for which the max response is 4.68%.

Regarding `CN(C)CCC(c1ccccc1)c1ccccn1` (stereo unspecified), the max response is -4.39%.

Take `COC(=O)[C@@H]1[C@H]2C[C@H]3c4[nH]c5ccccc5c4CCN3C[C@@H]2CC[C@@H]1O`: the result was inactive.

Regarding `O=C(Nc1ccccc1-c1cn2c(CN3CCNCC3)csc2n1)c1cnc2ccccc2n1`, the Potency was 26.4 µM (active).

For `Cc1ccccc1C(C(=O)NC1CCCCC1)N(C(=O)Cn1ccnc1C)c1cccc(F)c1` (stereo unspecified), the max response is -5.16% and the result was inactive.

Take `Cc1c(NC(=O)c2ccc(C(C)(C)C)cc2)cccc1-c1cn(C)c(=O)c(Nc2ccc(C(=O)N3CCOCC3)cc2)n1`: the max response was 2.1% and the outcome was inactive.

For the compound `CCOC(=O)C1=C(N)Oc2ccc(Br)cc2C1C(C#N)C(=O)OCC` (stereo unspecified), the max response is 2.39% and -0.818% and 2%.

With `Cc1ccc(Nc2cc(-c3cccc(N4C(=O)c5ccccc5C4=O)c3)ncn2)cc1NS(C)(=O)=O`, the compound was classed as inactive.

As to `CC(C)[C@H](CO)Nc1nc(Nc2ccc(C(=O)O)c(Cl)c2)c2ncn(C(C)C)c2n1`, the call was inactive.

Turning to `CCCNC(=O)NS(=O)(=O)c1ccc(Cl)cc1`, the max response was -0.307% and the result was inactive.

Turning to `COc1cc2ncnc(-n3nc(-c4ccccn4)nc3N)c2cc1OC`, the Potency is 3.55 µM (active) and the max response was -12.8%.

In another test the test system is HEK293. The test is described as above. The settings on record: Five cell lines viability, CellTiter-Glo ATP luminescence, 48-72 h; max response: active compounds read low. The method in brief:
as §1
In general terms: In ATP-based viability assays light output follows the ATP content of the culture.
Turning to `O=C(O)c1cc(-c2ccccc2)nc2ccccc12`, the max response was -6.89% and the compound was called inactive.

As to `OC[C@@H](O)[C@H](O)[C@H](O)[C@@H](O)CO`, the result was inactive.

On to `O=C(NC1CCOCC1)c1ccc(-c2cc(-c3cn[nH]c3-c3ccccn3)ccn2)cc1`, for which the max response was -15.5%.

As to `CCN1CCC[C@H]1CNC(=O)c1cc(S(N)(=O)=O)ccc1OC`, the call was inactive.

Turning to `Clc1ccc(Cn2c(CN3CCCC3)nc3ccccc32)cc1`, the max response is -18%.

Turning to `O=C(O)Cc1cccc2ccccc12`, the max response was 0.788% and 3.55%.

Consider `C[C@@H](O)[C@H]1C(=O)N2C(C(=O)O)=C(S[C@@H]3CN[C@H](C(=O)N(C)C)C3)[C@H](C)[C@H]12`, for which the call was inactive.

Take `CC(=O)Oc1cc2c(s1)CCN(C(C(=O)C1CC1)c1ccccc1F)C2` (stereo unspecified): the Potency was 2.96 µM (active).

In the case of `CC(=O)CCCCn1c(=O)c2c(ncn2C)n(C)c1=O`, the max response was -3.31% and the result was inactive.

Take `O=C(CCN1CCN(C(=O)OCc2cc(Cl)cc(Cl)c2)CC1)c1ccc2[nH]c(=O)oc2c1`: the Potency is 9.2 µM (active) and the max response is -21.4%.

Regarding `COc1ncc(-c2ccc3nccc(-c4ccnnc4)c3c2)cc1NS(=O)(=O)c1ccc(F)cc1F`, the Potency is 0.0206 µM (active) and the max response was -126%.

Regarding `O=C(O)CCc1nc(-c2ccccc2)c(-c2ccccc2)o1`, the max response was -15.1% and -1.16%.

For `CNC(=O)c1ccc2cc(C3(O)CCn4cncc43)ccc2c1` (stereo unspecified), the max response was -5.04% and 1.96%.

For the compound `COc1ccccc1N1CCN(CCCNc2cc(=O)n(C)c(=O)n2C)CC1`, the compound was classed as inactive.

For the compound `CS(=O)c1ccc(-c2nc(-c3ccc(F)cc3)c(-c3ccncc3)[nH]2)cc1` (stereo unspecified), the Potency was 8.55 µM (active) and the compound was classed as inactive.

`CC(C)C(=O)Oc1ccc(CO)cc1[C@H](CCN(C(C)C)C(C)C)c1ccccc1`: the max response is -22.5% and -1.3%.

For `Cc1cnc(C(=O)O)c[n+]1[O-]`, the result was inactive.

Take `CC[C@]1(O)C[C@@H]2CN(CCc3c([nH]c4ccccc34)[C@@](C(=O)OC)(c3cc4c(cc3OC)N(C)[C@H]3[C@@](O)(C(=O)OC)[C@H](OC(C)=O)[C@]5(CC)C=CCN6CC[C@]43[C@@H]65)C2)C1`: the Potency was 66.8 nM (active) and 84.1 nM (active) and 46.1 nM (active).

Take `CCN(CC)CCNC(=O)c1ccc(N)cc1`: the compound was classed as inactive.

As for `CC(C)(C)c1cc(C(=O)O)c(NC(=O)Nc2ccc3[nH]ncc3c2)s1`, the max response was -1.74% and 1.5%.

Regarding `COc1ccc2c(Oc3ccc(NC(=O)c4c(C)n(CC(C)(C)O)n(-c5ccccc5)c4=O)nc3)ccnc2c1`, the max response was 3.25%.

On to `CCOc1ccc(Nc2nc(-c3c(C)nc4ccccn34)cs2)cc1`, for which the Potency was 0.0461 µM (active).

As for `O=C(O)c1ccccc1C(=O)Nc1ccc(-c2ccccc2)cc1`, the max response was -10.6%.

With `CN(C)CCC(c1ccccc1)c1ccccn1` (stereo unspecified), the max response was -3.33% and the outcome was inactive.

Take `COC(=O)[C@@H]1[C@H]2C[C@H]3c4[nH]c5ccccc5c4CCN3C[C@@H]2CC[C@@H]1O`: the max response was -10.9% and -9.65%.

As for `O=C(Nc1ccccc1-c1cn2c(CN3CCNCC3)csc2n1)c1cnc2ccccc2n1`, the Potency is 23.5 µM (active).

`Cc1ccccc1C(C(=O)NC1CCCCC1)N(C(=O)Cn1ccnc1C)c1cccc(F)c1` (stereo unspecified): the max response is -0.939%.

In the case of `Cc1c(NC(=O)c2ccc(C(C)(C)C)cc2)cccc1-c1cn(C)c(=O)c(Nc2ccc(C(=O)N3CCOCC3)cc2)n1`, the Potency was 11.8 µM (active).

Take `CCOC(=O)C1=C(N)Oc2ccc(Br)cc2C1C(C#N)C(=O)OCC` (stereo unspecified): the max response is -11.5% and -3.28%; the result was inactive.

As to `Cc1ccc(Nc2cc(-c3cccc(N4C(=O)c5ccccc5C4=O)c3)ncn2)cc1NS(C)(=O)=O`, the max response was -21.5%.

For the compound `CC(C)[C@H](CO)Nc1nc(Nc2ccc(C(=O)O)c(Cl)c2)c2ncn(C(C)C)c2n1`, the max response was 1.29%.

In the case of `CCCNC(=O)NS(=O)(=O)c1ccc(Cl)cc1`, the max response was -0.916% and the compound was classed as inactive.

As to `COc1cc2ncnc(-n3nc(-c4ccccn4)nc3N)c2cc1OC`, the compound was classed as inactive.
